A short description of assay [1]: ATG_E_Box_CIS: Attagene CIS-FACTORIAL HepG2 Assay for human Enhancer Box (E-box) (AID 2282936). The conditions noted are these: HepG2 E-box cis-reporter transcription, actives raise or lower the signal. The gist of the method:
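E-box-driven reporter transcripts measured in transiently transfected HepG2 after 24 h exposure: RNA reverse-transcribed, PCR-amplified, fluorescently labelled, digested and resolved by capillary electrophoresis. Gain or loss relative to DMSO.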

A short description of assay [2]: ATG_M_61_CIS: Attagene CIS-FACTORIAL HepG2 Assay for M61 Transcription Factor (Internal Marker) (AID 2282937). To be noted: HepG2 Attagene CIS-FACTORIAL M61 internal marker reporter; actives raise or lower the signal. Summed up: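 Human liver HepG2, transient MRTU transfection (cis promoter elements), 24 h compound. Total RNA → oligo(dT) RT → PCR → FAM label → HpaI → CE. Internal background marker; bidirectional fitting, DMSO = baseline.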

The nature of assay [3]: ATG_EGR_CIS: Attagene CIS-FACTORIAL HepG2 Assay for human Early Growth Response 1 (EGR1) (AID 2282938). The conditions noted are these: HepG2 Attagene CIS-FACTORIAL EGR reporter mRNA; actives raise or lower the signal. The gist of the method:
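Transient transfection of human HepG2 with multiple cis-regulated reporter units, chemical exposure 24 h, total RNA isolated. Reverse transcription, PCR, fluorescent labelling and capillary electrophoresis quantify reporter transcripts; activity fitted bidirectionally against DMSO.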

Assay [4] is described as follows: ATG_M_19_CIS: Attagene CIS-FACTORIAL HepG2 Assay for M19 Transcription Factor (Internal Marker) (AID 2282939). To be noted: HepG2 Attagene CIS-FACTORIAL M19 internal marker reporter; actives raise or lower the signal. Summed up:
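HepG2 cells transiently transfected with cis-regulated multiplexed reporter units, dosed 24 h. Reporter mRNA quantified by RT-PCR and capillary electrophoresis; internal background marker fitted bidirectionally versus DMSO.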

Assay [5] is described as follows: ATG_ERE_CIS: Attagene CIS-FACTORIAL HepG2 Assay for Estrogen Response Element (ERE) (AID 2282940). The conditions noted are these: HepG2 ERE cis-reporter, Attagene RNA transcript; actives raise or lower the signal. Summed up: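 HepG2 cells transiently transfected with multiplexed cis-element reporter units, measuring endogenous transcription factor activity; ERE reporter mRNA quantified after 24 h exposure by RT-PCR, fluorescent labelling, HpaI digestion and capillary electrophoresis. Bidirectional change versus DMSO.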

Assay [6] is described as follows: ATG_Ets_CIS: Attagene CIS-FACTORIAL HepG2 Assay for human Erythroblast Transformation Specific (ETS) (AID 2282941). To be noted: HepG2 ETS cis-reporter transcription, actives raise or lower the signal. Summed up: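 Multiplexed reporter transcript profiling: HepG2, 24 h treatment, total RNA to cDNA, PCR, 6-FAM labelling, HpaI cut, capillary electrophoresis. Gain- or loss-of-signal fitted against DMSO.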

The target of assay [7] is Hepatocyte nuclear factor 3-beta (Homo sapiens) (UniProt Q9Y261). Briefly: ATG_FoxA2_CIS: Attagene CIS-FACTORIAL HepG2 Assay for human Forkhead box A2 (FOXA2) (AID 2282942). The conditions noted are these: HepG2 cis-reporter transcription factor activity, 24 h; actives raise or lower the signal. Summed up: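 Transient MRTU transfection of HepG2 liver cells; 24 h treatment; total RNA → oligo(dT) RT → PCR → FAM primer extension → HpaI cut → CE. Bidirectional fit vs DMSO.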
Sequence of Hepatocyte nuclear factor 3-beta (Homo sapiens) (Q9Y261 whole entry, looked up): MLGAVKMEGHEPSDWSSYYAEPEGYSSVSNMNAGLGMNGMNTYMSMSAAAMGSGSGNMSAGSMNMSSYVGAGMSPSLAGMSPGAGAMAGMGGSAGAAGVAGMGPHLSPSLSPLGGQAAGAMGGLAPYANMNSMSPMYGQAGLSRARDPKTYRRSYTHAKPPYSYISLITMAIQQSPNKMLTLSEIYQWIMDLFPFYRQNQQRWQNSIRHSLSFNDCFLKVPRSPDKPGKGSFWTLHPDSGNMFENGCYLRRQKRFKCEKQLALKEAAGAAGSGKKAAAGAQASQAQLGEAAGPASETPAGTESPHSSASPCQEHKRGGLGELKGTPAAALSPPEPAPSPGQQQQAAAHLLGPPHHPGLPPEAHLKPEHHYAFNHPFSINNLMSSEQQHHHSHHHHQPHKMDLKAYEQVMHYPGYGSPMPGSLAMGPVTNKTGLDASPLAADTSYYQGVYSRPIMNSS

Assay [8] in a line: ATG_FoxO_CIS: Attagene CIS-FACTORIAL HepG2 Assay for human Forkhead box O (FoxO) (AID 2282943). The conditions noted are these: HepG2 Attagene cis-reporter, FoxO element, mRNA; actives raise or lower the signal. Summed up:
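Human hepatoma HepG2 cells carry transiently introduced reporter transcription units controlled by cis promoter elements. Chemical treatment lasted 24 h, and mRNA signal was compared with DMSO.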

Assay [9] is described as follows: ATG_GATA_CIS: Attagene CIS-FACTORIAL HepG2 Assay for human GATA Binding Protein (AID 2282944). To be noted: HepG2 GATA cis-element reporter, Attagene multiplex mRNA; actives raise or lower the signal. The gist of the method:
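HepG2 cells transiently transfected with multiplexed cis-element reporter units measure endogenous GATA activity; after 24 h compound exposure, reporter mRNA quantified by RT-PCR and capillary electrophoresis. Changes fitted in both directions vs DMSO.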

A short description of assay [10]: ATG_GLI_CIS: Attagene CIS-FACTORIAL HepG2 Assay for human Zinc Finger Protein GLI1 (AID 2282945). To be noted: HepG2, Attagene cis-factorial reporter mRNA, GLI element; actives raise or lower the signal. The gist of the method: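 Bidirectional curve fits relative to DMSO, using reporter mRNA levels from RT-PCR plus capillary electrophoresis. Cells were HepG2 transiently carrying cis-regulated reporter constructs, harvested 24 h after dosing.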

The target in assay [11] is Bile acid receptor (Homo sapiens) (UniProt Q96RI1). Briefly: ATG_IR1_CIS: Attagene CIS-FACTORIAL HepG2 Assay for human Nuclear Receptor Subfamily 1 Group H Member 4 (NR1H4), IR1 submotif (AID 2282946). To be noted: IR1 reporter transcription, actives raise or lower the signal. Summed up:
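HepG2 cells transiently transfected with multiplexed cis-element reporter units read endogenous transcription factor activity. After 24 h compound exposure, reporter mRNA was quantified by RT-PCR, fluorescent labelling, HpaI digestion and capillary electrophoresis; bidirectional fitting versus DMSO baseline.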

Assay [12] is described as follows: ATG_GRE_CIS: Attagene CIS-FACTORIAL HepG2 Assay for human Glucocorticoid Response Elements (GRE) (AID 2282947). The conditions noted are these: HepG2 GRE cis-reporter, Attagene multiplex mRNA; actives raise or lower the signal. The gist of the method: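 Reporter transcripts read by RT-PCR with capillary electrophoresis fluorescence after a 24 h chemical exposure of HepG2 cells transiently transfected with multiple cis-element reporter units. Gain or loss fitted against DMSO.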

The nature of assay [13]: ATG_ISRE_CIS: Attagene CIS-FACTORIAL HepG2 Assay for human Interferon Regulatory Factor 1 (IRF1) binding to an Interferon-Stimulated Response Element (ISRE) (AID 2282948). To be noted: HepG2 ISRE cis-reporter (Attagene), mRNA transcription readout; actives raise or lower the signal. The gist of the method:
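Signal reflects induction or loss of ISRE-linked reporter mRNA in transiently transfected HepG2 cells after a 24 h treatment, detected by fluorescent RT-PCR fragments on capillary electrophoresis and normalised to DMSO.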

The nature of assay [14]: ATG_M_32_CIS: Attagene CIS-FACTORIAL HepG2 Assay for M32 Transcription Factor (Internal Marker) (AID 2282949).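 Also: background control marker of the multiplexed CIS panel rather than a real target.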 The conditions noted are these: HepG2 Attagene cis-factorial M32 reporter, mRNA; actives raise or lower the signal. Summed up: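 HepG2 human liver cells transiently transfected with cis-promoter-driven multiple reporter transcription units, dosed 24 h. Reporter mRNA quantified by RT-PCR, FAM-labelled primer extension, HpaI digest and capillary electrophoresis; bidirectional fit versus DMSO baseline.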

A short description of assay [15]: ATG_M_06_CIS: Attagene CIS-FACTORIAL HepG2 Assay for M06 Transcription Factor (Internal Marker) (AID 2282950). To be noted: HepG2 Attagene CIS-FACTORIAL M06 internal marker reporter; actives raise or lower the signal. Summed up:
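Internal background marker within multiplexed cis-reporter HepG2 system. Cells transiently transfected, dosed 24 h; reporter mRNA measured by RT-PCR, HpaI digestion and capillary electrophoresis. Bidirectional fit relative to DMSO.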

Assay [16] has as its target Hypoxia-inducible factor 1-alpha (Homo sapiens) (UniProt Q16665). Briefly: ATG_HIF1a_CIS: Attagene CIS-FACTORIAL HepG2 Assay for human Hypoxia Inducible Factor 1 (HIF1A) (AID 2282951). The conditions noted are these: HepG2 Attagene cis-factorial HIF1a reporter transcription; actives raise or lower the signal. Summed up:
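Transient MRTU transfection of human HepG2 liver cells, 24 h compound treatment, then total RNA isolation, oligo(dT) reverse transcription, PCR amplification, fluorescent labelling and capillary electrophoresis of reporter fragments. Gain or loss relative to DMSO.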

Assay [17] addresses Hepatocyte nuclear factor 6 (Homo sapiens) (UniProt Q9UBC0). Briefly: ATG_HNF6_CIS: Attagene CIS-FACTORIAL HepG2 Assay for human Hepatocyte Nuclear Factor 6 (HNF6) (AID 2282952). The conditions noted are these: HepG2 Attagene cis-factorial HNF6 reporter transcription; actives raise or lower the signal. The gist of the method:
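Endogenous factor activity read in transiently transfected HepG2 via promoter-regulated reporter transcripts. RNA harvested 24 h post-dosing, reverse-transcribed, PCR-amplified, FAM-labelled, HpaI-digested and resolved by capillary electrophoresis; fitted in both directions against DMSO.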

Assay [18] deals with Heat shock factor protein 1 (Homo sapiens) (UniProt Q00613). Briefly: ATG_HSE_CIS: Attagene CIS-FACTORIAL HepG2 Assay for human Heat Shock Transcription Factor 1 (HSE) (AID 2282953). The conditions noted are these: HepG2 HSE cis-reporter, Attagene RNA transcription; actives raise or lower the signal. Summed up:
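HepG2 cells transfected with cis-promoter reporter units sensing endogenous transcription factor activity; reporter mRNA quantified 24 h post-dose by RT-PCR and capillary electrophoresis of 6-FAM-labelled products. Bidirectional fitting against DMSO.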

Assay [19] in a line: ATG_MRE_CIS: Attagene CIS-FACTORIAL HepG2 Assay for human Metal Responsive Element (MRE) (AID 2282954). The conditions noted are these: HepG2 MRE cis-reporter transcription, Attagene multiplex; actives raise or lower the signal. Summed up:
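Endogenous MRE-dependent transcription read as reporter mRNA in transiently transfected human HepG2 cells at 24 h. RNA reverse-transcribed, PCR-amplified, labelled and resolved by capillary electrophoresis; gain or loss relative to DMSO.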

The nature of assay [20]: ATG_PBREM_CIS: Attagene CIS-FACTORIAL HepG2 Assay for human Phenobarbital-responsive Enhancer Module (PBREM) (AID 2282955). The conditions noted are these: HepG2 PBREM cis-reporter, Attagene multiplexed transcription; actives raise or lower the signal. Summed up: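 Endogenous transcription factors in human liver HepG2 cells drive a PBREM cis-element reporter, whose transcript level after 24 h treatment is quantified by RT-PCR with capillary electrophoresis; activity fitted in both directions against DMSO.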

The structures appear in SMILES notation. Activity calls are given as the source filed them. The calls were made as follows: active = hit-call score of the fitted dose curve at least 0.9, where 1 is the maximum; inactive = score below 0.9.

Sequence of Hepatocyte nuclear factor 6 (Homo sapiens) (Q9UBC0 whole entry, looked up): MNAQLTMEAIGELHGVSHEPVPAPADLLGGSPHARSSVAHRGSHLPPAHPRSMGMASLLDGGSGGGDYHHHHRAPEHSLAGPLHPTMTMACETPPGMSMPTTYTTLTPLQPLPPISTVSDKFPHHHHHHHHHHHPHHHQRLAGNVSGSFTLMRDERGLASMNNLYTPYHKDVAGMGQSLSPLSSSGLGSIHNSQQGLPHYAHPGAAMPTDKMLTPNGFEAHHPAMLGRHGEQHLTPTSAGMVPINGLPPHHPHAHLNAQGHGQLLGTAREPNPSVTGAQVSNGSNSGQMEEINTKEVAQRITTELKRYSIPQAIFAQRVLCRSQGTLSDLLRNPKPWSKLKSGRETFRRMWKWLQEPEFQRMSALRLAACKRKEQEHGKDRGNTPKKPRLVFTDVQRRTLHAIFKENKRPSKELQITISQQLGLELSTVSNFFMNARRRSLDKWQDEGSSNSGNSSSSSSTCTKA
Sequence of Heat shock factor protein 1 (Homo sapiens) (Q00613 whole entry, looked up): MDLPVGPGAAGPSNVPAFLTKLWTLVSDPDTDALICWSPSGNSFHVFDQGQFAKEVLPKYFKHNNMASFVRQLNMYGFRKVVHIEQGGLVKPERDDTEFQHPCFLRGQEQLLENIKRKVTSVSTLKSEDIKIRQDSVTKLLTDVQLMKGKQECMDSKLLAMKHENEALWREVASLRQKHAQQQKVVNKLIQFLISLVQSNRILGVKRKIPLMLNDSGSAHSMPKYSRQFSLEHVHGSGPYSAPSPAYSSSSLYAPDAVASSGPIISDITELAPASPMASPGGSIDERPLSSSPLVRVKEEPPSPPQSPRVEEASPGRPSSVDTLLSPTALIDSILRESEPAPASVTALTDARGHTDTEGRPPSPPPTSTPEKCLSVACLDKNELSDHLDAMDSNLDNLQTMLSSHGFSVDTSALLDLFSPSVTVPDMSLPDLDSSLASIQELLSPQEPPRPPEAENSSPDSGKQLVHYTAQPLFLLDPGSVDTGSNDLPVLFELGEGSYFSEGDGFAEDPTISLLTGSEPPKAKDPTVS
Sequence of Hypoxia-inducible factor 1-alpha (Homo sapiens) (Q16665 whole entry, looked up, the tested form may be a part): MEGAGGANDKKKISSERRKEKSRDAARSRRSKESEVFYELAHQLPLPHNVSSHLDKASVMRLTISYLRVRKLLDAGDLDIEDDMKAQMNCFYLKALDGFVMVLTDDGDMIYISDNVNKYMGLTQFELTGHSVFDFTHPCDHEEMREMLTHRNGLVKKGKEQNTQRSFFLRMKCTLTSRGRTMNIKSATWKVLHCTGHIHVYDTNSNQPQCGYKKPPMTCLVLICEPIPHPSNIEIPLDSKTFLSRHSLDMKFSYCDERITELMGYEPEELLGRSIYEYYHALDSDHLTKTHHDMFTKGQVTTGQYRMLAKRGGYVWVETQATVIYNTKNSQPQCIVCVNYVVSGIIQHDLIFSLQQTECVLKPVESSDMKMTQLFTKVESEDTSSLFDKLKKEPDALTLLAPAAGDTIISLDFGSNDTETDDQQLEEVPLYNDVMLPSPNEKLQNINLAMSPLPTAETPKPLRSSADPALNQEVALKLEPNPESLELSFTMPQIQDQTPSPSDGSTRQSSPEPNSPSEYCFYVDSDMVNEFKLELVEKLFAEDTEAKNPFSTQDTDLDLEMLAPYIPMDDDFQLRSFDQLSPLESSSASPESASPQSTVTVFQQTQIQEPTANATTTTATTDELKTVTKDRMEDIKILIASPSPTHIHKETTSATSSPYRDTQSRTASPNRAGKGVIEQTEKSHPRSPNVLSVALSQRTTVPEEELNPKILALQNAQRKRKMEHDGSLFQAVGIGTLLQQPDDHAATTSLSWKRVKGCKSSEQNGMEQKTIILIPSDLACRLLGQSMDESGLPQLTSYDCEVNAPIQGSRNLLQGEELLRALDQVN
Sequence of Bile acid receptor (Homo sapiens) (Q96RI1 whole entry, looked up): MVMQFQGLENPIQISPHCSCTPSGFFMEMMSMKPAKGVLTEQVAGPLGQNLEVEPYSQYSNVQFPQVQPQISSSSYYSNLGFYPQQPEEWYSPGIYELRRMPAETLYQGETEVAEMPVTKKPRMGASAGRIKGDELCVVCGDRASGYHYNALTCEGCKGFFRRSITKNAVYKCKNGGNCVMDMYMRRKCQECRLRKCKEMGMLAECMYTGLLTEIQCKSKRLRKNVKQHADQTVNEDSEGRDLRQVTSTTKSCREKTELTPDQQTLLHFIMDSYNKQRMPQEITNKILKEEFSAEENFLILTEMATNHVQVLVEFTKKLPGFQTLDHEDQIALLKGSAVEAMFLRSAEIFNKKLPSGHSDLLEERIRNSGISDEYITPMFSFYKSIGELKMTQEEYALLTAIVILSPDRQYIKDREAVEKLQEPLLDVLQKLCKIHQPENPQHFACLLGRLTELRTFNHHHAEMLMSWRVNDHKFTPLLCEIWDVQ

`COC(=O)c1ccc(C)cc1`: the outcome in assay [1], in [2], in assay [3], in assay [4], in assay [5] and in assay [6] was inactive. Also, the compound was classed as inactive in assay [7], in assay [8], in assay [9], in [10], in assay [11] and in [12]. For the same compound, the compound was called inactive in [13], in assay [14], in assay [15], in assay [16], in [17] and in [18]. For the same compound, the compound was called inactive in [19] and in assay [20].

Take `COc1ccc(OC)c(OC)c1`: the result in assay [1], in assay [2], in assay [3], in [4], in assay [5] and in assay [6] was inactive. The call in assay [7], in assay [8], in assay [9], in assay [10], in assay [11] and in [12] was inactive. For the same compound, the call in [13], in assay [14], in assay [15], in [16], in assay [17] and in assay [18] was inactive. Besides, the compound was classed as inactive in assay [19] and in assay [20].

What is called AC50 is the concentration at which the activity in the assay is half-maximal. For `CN(CCOc1ccc(CC2SC(=O)NC2=O)cc1)c1ccccn1` (stereo not given), the outcome in assay [1], in assay [2], in assay [3], in [4], in assay [6] and in assay [7] was inactive. Also, the compound was classed as inactive in assay [8], in assay [9], in [10], in [11], in [13] and in [14]. Further, the result in assay [15], in assay [16], in assay [17], in [18] and in assay [19] was inactive. The AC50 is 82.3 nM (active) in [5] and 66.1 µM (active) in [20].

Consider `CC(C)OP(=O)(CP(=O)(OC(C)C)OC(C)C)OC(C)C`, for which the result in [1], in assay [2], in [3], in [4], in [5] and in [6] was inactive. The result in assay [7], in assay [8], in assay [9], in assay [10], in [11] and in assay [12] was inactive. The result in [13], in assay [14], in assay [15], in [16], in assay [17] and in assay [18] was inactive. Also, the compound was classed as inactive in [19] and in assay [20].

For the compound `CCCc1c(OCCCOc2ccc(OCC(=O)O)cc2)ccc(C(C)=O)c1O`, the outcome in assay [1], in assay [2], in assay [4], in assay [6], in assay [7] and in assay [8] was inactive. For the same compound, the result in assay [9], in assay [10], in [11], in [12], in assay [13] and in [14] was inactive. In addition, the compound was classed as inactive in assay [15] and in assay [17]. The AC50 in assay [3] is 31.8 µM (active); in assay [5], 365 nM (active); in assay [18], 150 µM (active); in assay [19], 79.2 µM (active).

As to `C=CC(C)(C)O`, the result in assay [1], in assay [2], in assay [3], in [4], in [5] and in assay [6] was inactive. Also, the compound was called inactive in [7], in [8], in [9], in [10], in [11] and in [12]. The result in assay [13], in assay [14], in assay [15], in assay [16], in [17] and in [18] was inactive. The call in assay [19] and in assay [20] was inactive.

Take `CC(C)c1cccc(O)c1`: the outcome in assay [1], in assay [2], in [3], in [4], in assay [6] and in assay [7] was inactive. Besides, the call in assay [8], in assay [9], in assay [10], in assay [12], in assay [13] and in assay [14] was inactive. Further, the compound was called inactive in [15], in assay [16], in [17], in assay [18] and in assay [19]. Besides, in assay [5], the AC50 is 104000 nM (active).

The values above are taken from PubChem BioAssay (EPA / NIEHS).
